Data from the supplement of paper PMC6555819.

Columns and labels:
Assay in all cases: PBM binding z-score (relative to random genomic background probes); higher = stronger binding; sequences stand for … in GC…GCGATTGACAGCGTAGAATGAAGG
[1] = test system: PPARg:RXRa DBDmut IVT, anti-RXR (DBD mutation: RXRa K156A/R161A, NR concentration 270 nM, RXRa partner concentration 90 nM)
How it was run: (§1)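 Binding buffer was PBS pH 7.4 with 2% milk, 0.02% Triton X-100, 1 mM DTT, 0.2 mg/mL BSA and 0.4 mg/ml salmon testes DNA. In it, ligand-free nuclear receptor dimers were incubated 1 h on custom Agilent 4×180K protein-binding microarrays carrying double-stranded probes. Antibodies against each partner (one per run) detected binding, and z-scores were calculated against random background probes after regression normalization of scanned fluorescence.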

[2] = test system: PPARg:RXRa IVT, anti-PPARg (NR concentration 270 nM, RXRa partner concentration 90 nM)
How it was run: as §1

[3] = test system: PPARg DBDmut:RXRa IVT, anti-PPARg (DBD mutation: PPARg1 K132A/R137A, NR concentration 270 nM, RXRa partner concentration 90 nM)
How it was run: as §1

[4] = test system: PPARg DBDmut IVT, anti-PPARg (DBD mutation: PPARg1 K132A/R137A, NR concentration 270 nM)
How it was run: as §1

[5] = test system: PPARg homodimer (NR concentration 180 nM)
How it was run: as §1

[6] = test system: PXR:RXRa (NR concentration 270 nM, RXRa partner concentration 90 nM)
How it was run: as §1

[7] = test system: PXR homodimer (NR concentration 270 nM)
How it was run: as §1

[8] = test system: RARa:RXR (NR concentration 270 nM, RXRa partner concentration 90 nM)
How it was run: as §1

[9] = test system: RARa homodimer (NR concentration 270 nM)
How it was run: as §1

[10] = test system: RARb homodimer (NR concentration 270 nM)
How it was run: as §1

[11] = test system: RARg:RXRa (NR concentration 270 nM, RXRa partner concentration 90 nM)
How it was run: as §1

[12] = test system: RARg homodimer (NR concentration 270 nM)
How it was run: as §1

[13] = test system: RXRa DBDmut IVT, anti-RXR (DBD mutation: RXRa K156A/R161A, NR concentration 90 nM)
How it was run: as §1

[14] = test system: RXRa homodimer (NR concentration 180 nM)
How it was run: as §1

[15] = test system: THRa:RXRa (NR concentration 90 nM, RXRa partner concentration 90 nM)
How it was run: as §1

[16] = test system: THRa homodimer (NR concentration 90 nM)
How it was run: as §1

[17] = test system: VDR homodimer (NR concentration 270 nM)
How it was run: as §1

[18] = test system: VDR:RXRa (NR concentration 270 nM, RXRa partner concentration 90 nM)
How it was run: as §1

CATACCGGGTCAGCTAGGCCAGAGTAGGGACGGC gave a PBM binding z-score [1] of 1.21, a PBM binding z-score [2] of 2.82 and a PBM binding z-score [3] of 0.167. It also gave a PBM binding z-score [4] of 0.0787, a PBM binding z-score [5] of 0.359 and a PBM binding z-score [6] of 1.05. For the same sequence, the PBM binding z-score [7] was -0.232, the PBM binding z-score [8] was 1.76 and the PBM binding z-score [9] was -0.125. The PBM binding z-score [10] was 2.34, the PBM binding z-score [11] was 3.47 and the PBM binding z-score [12] was 3.83. For the same sequence, the PBM binding z-score [13] was -0.0713, the PBM binding z-score [14] was 3 and the PBM binding z-score [15] was 2.53. It also gave a PBM binding z-score [16] of 0.906 and a PBM binding z-score [17] of 0.395.
Sequence TTTCCAAGGTGAAAGGTCGTTGATGCACGCCTTG has a PBM binding z-score [1] of 2.51, a PBM binding z-score [2] of 4.72 and a PBM binding z-score [3] of 0.923. For the same sequence, the PBM binding z-score [4] was 0.85, the PBM binding z-score [5] was 1.64 and the PBM binding z-score [6] was 4.23. For the same sequence, the PBM binding z-score [7] was 0.161, the PBM binding z-score [8] was 5.56 and the PBM binding z-score [9] was -0.0268. For the same sequence, the PBM binding z-score [10] was 2.58, the PBM binding z-score [11] was 4.16 and the PBM binding z-score [12] was 1.99. For the same sequence, the PBM binding z-score [13] was 0.408, the PBM binding z-score [14] was 5.33 and the PBM binding z-score [15] was 3.76. The PBM binding z-score [16] was 1.38 and the PBM binding z-score [17] was 1.38.
In the case of CAAACTAGGTCACGAAAGGTCAACGTCGAATGAC, the PBM binding z-score [1] is reported as 8.6, the PBM binding z-score [2] is reported as 9.17 and the PBM binding z-score [3] is reported as 3.99. It also gave a PBM binding z-score [4] of 4.43, a PBM binding z-score [5] of 6.55 and a PBM binding z-score [6] of 7.35. It also gave a PBM binding z-score [7] of 2.65, a PBM binding z-score [8] of 7.97 and a PBM binding z-score [9] of 4.53. It also gave a PBM binding z-score [10] of 6.16, a PBM binding z-score [11] of 8.06 and a PBM binding z-score [12] of 8.96. It also gave a PBM binding z-score [13] of 2.47, a PBM binding z-score [14] of 8.35 and a PBM binding z-score [15] of 5.36. For the same sequence, the PBM binding z-score [16] was 2.98 and the PBM binding z-score [17] was 3.47.
In the case of ATCTCTAGGTAAAGTTCAGCGAAAGATCGATAGA, the PBM binding z-score [1] is reported as 2.11, the PBM binding z-score [2] is reported as 2.5 and the PBM binding z-score [3] is reported as 1.45. It also gave a PBM binding z-score [4] of 1.53, a PBM binding z-score [5] of 1.49 and a PBM binding z-score [6] of 2.29. For the same sequence, the PBM binding z-score [7] was 1.48, the PBM binding z-score [8] was 2.06 and the PBM binding z-score [9] was 0.708. For the same sequence, the PBM binding z-score [10] was 2.94, the PBM binding z-score [11] was 2.55 and the PBM binding z-score [12] was 2.95. The PBM binding z-score [13] was 1.25, the PBM binding z-score [14] was 1.9 and the PBM binding z-score [15] was 1.41. It also gave a PBM binding z-score [16] of 0.214, a PBM binding z-score [18] of 1.84 and a PBM binding z-score [17] of 1.66.
AGTCAAAGTTCACGAGGTAACGTAAGATTCAGCT gave a PBM binding z-score [1] of 1.37, a PBM binding z-score [2] of 4.03 and a PBM binding z-score [3] of 1.17. For the same sequence, the PBM binding z-score [4] was 0.67, the PBM binding z-score [5] was 2.91 and the PBM binding z-score [6] was 5.13. The PBM binding z-score [7] was 2.45, the PBM binding z-score [8] was 4.95 and the PBM binding z-score [9] was 1.29. The PBM binding z-score [10] was 4.91, the PBM binding z-score [11] was 6.34 and the PBM binding z-score [12] was 7.02. For the same sequence, the PBM binding z-score [13] was 4.45, the PBM binding z-score [14] was 6.24 and the PBM binding z-score [15] was 3.61. The PBM binding z-score [16] was 1.34 and the PBM binding z-score [17] was 3.84.
With CCTACTGGGCCATTCAGAGGACATTGATCATATG the PBM binding z-score [1] was 4.5, the PBM binding z-score [2] was 3.41 and the PBM binding z-score [3] was 0.559. The PBM binding z-score [4] was -0.35, the PBM binding z-score [5] was -0.295 and the PBM binding z-score [6] was -0.327. It also gave a PBM binding z-score [7] of 0.096, a PBM binding z-score [8] of -0.457 and a PBM binding z-score [9] of -0.467. For the same sequence, the PBM binding z-score [10] was 0.736, the PBM binding z-score [11] was 0.858 and the PBM binding z-score [12] was 0.53. The PBM binding z-score [13] was -0.28, the PBM binding z-score [14] was -0.174 and the PBM binding z-score [15] was 0.676. It also gave a PBM binding z-score [16] of 0.238, a PBM binding z-score [18] of -0.347 and a PBM binding z-score [17] of 0.541.
For CGTCCAAGGTCAGCAGGTCACTGAAAGCGACGTG, the PBM binding z-score [1] was 3.75, the PBM binding z-score [2] was 4.56 and the PBM binding z-score [3] was 0.394. For the same sequence, the PBM binding z-score [4] was -1.07, the PBM binding z-score [5] was 5.36 and the PBM binding z-score [6] was 4.71. It also gave a PBM binding z-score [7] of 0.781, a PBM binding z-score [8] of 6.22 and a PBM binding z-score [9] of 2.7. For the same sequence, the PBM binding z-score [10] was 5.25, the PBM binding z-score [11] was 7.24 and the PBM binding z-score [12] was 7.65. The PBM binding z-score [13] was 2.86, the PBM binding z-score [14] was 6.51 and the PBM binding z-score [15] was 4.32. It also gave a PBM binding z-score [16] of 2.37 and a PBM binding z-score [17] of 1.88.
For AGTCATAGTTCACTAGGTAACGTAAGATTCAGCT, the PBM binding z-score [1] was 1.88, the PBM binding z-score [2] was 3.43 and the PBM binding z-score [3] was 1.06. The PBM binding z-score [4] was 0.768, the PBM binding z-score [5] was 1.27 and the PBM binding z-score [6] was 1.17. For the same sequence, the PBM binding z-score [7] was 0.241, the PBM binding z-score [8] was 1.21 and the PBM binding z-score [9] was 0.337. For the same sequence, the PBM binding z-score [10] was 2.32, the PBM binding z-score [11] was 2.32 and the PBM binding z-score [12] was 2.72. For the same sequence, the PBM binding z-score [13] was 1.82, the PBM binding z-score [14] was 1.6 and the PBM binding z-score [15] was 1.11. For the same sequence, the PBM binding z-score [16] was 0.171 and the PBM binding z-score [17] was 0.797.
